From PubChem BioAssay AID1159580 (chemical genetic matrix, 2015)
The campaign covered roughly 5,500 compounds. About 2,000 (36%) were called active. About 18% were inconclusive and are not listed. Rule as the data show it: active = normalized growth mostly below about 0.91 (no sharp cut-off); inconclusive = no clear call, values can overlap the other calls; inactive = mostly above about 0.92. This is one part of the list.

Assay: chemical genetic growth profiling, strain panel (AID 1159580);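 also: tested at 20 µM; growth read once vehicle control cultures reached saturation at 30 °C; 1 = growth at the plate median or of vehicle wells; lower values mean less growth of the strain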
Details: growth OD
[1] = S. cerevisiae deletion strains, locus YDL101C, strain DUN1, stronger effect = lower value
[2] = S. cerevisiae deletion strains, locus YHR030C, strain SLT2, stronger effect = lower value

Measured: normalized growth

CC(=O)c1cnn(-c2ccccc2)c1C
inactive: S. cerevisiae deletion strains, locus YAL013W, strain DEP1, stronger effect = lower value 0.979 | S. cerevisiae deletion strains, locus YBR229C, strain ROT2, stronger effect = lower value 0.984 | S. cerevisiae deletion strains, locus YCL061C, strain MRC1, stronger effect = lower value 0.992 | [1] 0.985 | S. cerevisiae deletion strains, locus YDL134C, strain PPH21, stronger effect = lower value 1.01 | S. cerevisiae deletion strains, locus YDR150W, strain NUM1, stronger effect = lower value 0.925 | S. cerevisiae deletion strains, locus YEL061C, strain CIN8, stronger effect = lower value 1 | S. cerevisiae deletion strains, locus YGR078C, strain PAC10, stronger effect = lower value 0.995 | [2] 0.945 | S. cerevisiae deletion strains, locus YHR087W, strain rtc3, stronger effect = lower value 0.99 | S. cerevisiae deletion strains, locus YJR043C, strain POL32, stronger effect = lower value 0.994 | S. cerevisiae deletion strains, locus YJR075W, strain HOC1, stronger effect = lower value 1 | S. cerevisiae deletion strains, locus YLR039C, strain RIC1, stronger effect = lower value 1 | S. cerevisiae deletion strains, locus YLR058C, strain SHM2 (second series), stronger effect = lower value 0.998 | S. cerevisiae deletion strains, locus YLR085C, strain ARP6, stronger effect = lower value 0.963 | S. cerevisiae deletion strains, locus YLR262C, strain YPT6, stronger effect = lower value 1.01 | S. cerevisiae deletion strains, locus YML094W, strain GIM5, stronger effect = lower value 0.948 | S. cerevisiae deletion strains, locus YMR219W, strain ESC1, stronger effect = lower value 0.997 | S. cerevisiae deletion strains, locus YMR263W, strain SAP30, stronger effect = lower value 0.922 | S. cerevisiae deletion strains, locus YMR307W, strain GAS1, stronger effect = lower value 0.957 | S. cerevisiae deletion strains, locus YNL153C, strain GIM3, stronger effect = lower value 0.981 | S. cerevisiae deletion strains, locus YNL298W, strain CLA4 (second series), stronger effect = lower value 1 | S. cerevisiae deletion strains, locus YNL322C, strain KRE1, stronger effect = lower value 0.997 | S. cerevisiae deletion strains, locus YNR030W, strain Alg12, stronger effect = lower value 1 | S. cerevisiae deletion strains, locus YOL006C, strain TOP1, stronger effect = lower value 0.983 | S. cerevisiae deletion strains, locus YPL055C, strain LGE1, stronger effect = lower value 0.848 | S. cerevisiae deletion strains, locus YPL241C, strain CIN2, stronger effect = lower value 0.984 | S. cerevisiae deletion strains, locus YPR135W, strain CTF4, stronger effect = lower value 0.944 | S. cerevisiae strains, strain wild type, stronger effect = lower value 0.997

Cc1c(C(=O)N(Cc2ccccc2)Cc2cccs2)cnn1-c1ccc(Cl)cc1
inactive: S. cerevisiae deletion strains, locus YAR019C, strain CDC15, stronger effect = lower value 0.992 | S. cerevisiae deletion strains, locus YBL105C, strain PKC1, stronger effect = lower value 0.989 | S. cerevisiae deletion strains, locus YBR135W, strain CKS1, stronger effect = lower value 0.984 | S. cerevisiae deletion strains, locus YBR136W, strain MEC1, stronger effect = lower value 0.981 | S. cerevisiae deletion strains, locus YBR160W, strain CDC28, stronger effect = lower value 0.981 | S. cerevisiae deletion strains, locus YDL017W, strain CDC7, stronger effect = lower value 0.998 | S. cerevisiae deletion strains, locus YDL028C, strain MPS1, stronger effect = lower value 0.985 | [1] 0.99 | S. cerevisiae deletion strains, locus YDL108W, strain KIN28, stronger effect = lower value 0.985 | S. cerevisiae deletion strains, locus YDL132W, strain cdc53, stronger effect = lower value 0.976 | S. cerevisiae deletion strains, locus YDL214C, strain PRR2, stronger effect = lower value 0.947 | S. cerevisiae deletion strains, locus YDR052C, strain DBF4, stronger effect = lower value 1 | S. cerevisiae deletion strains, locus YDR054C, strain cdc34, stronger effect = lower value 0.987 | S. cerevisiae deletion strains, locus YDR226W, strain ADK1, stronger effect = lower value 0.996 | S. cerevisiae deletion strains, locus YDR477W, strain SNF1, stronger effect = lower value 0.946 | S. cerevisiae deletion strains, locus YER123W, strain YCK3, stronger effect = lower value 0.94 | S. cerevisiae deletion strains, locus YER133W, strain GLC7, stronger effect = lower value 0.957 | S. cerevisiae deletion strains, locus YFL009W, strain cdc4, stronger effect = lower value 0.986 | S. cerevisiae deletion strains, locus YFL029C, strain CAK1, stronger effect = lower value 0.988 | S. cerevisiae deletion strains, locus YFR003C, strain YPI1, stronger effect = lower value 0.99 | S. cerevisiae deletion strains, locus YFR019W, strain FAB1, stronger effect = lower value 0.963 | S. cerevisiae deletion strains, locus YFR028C, strain CDC14, stronger effect = lower value 0.981 | S. cerevisiae deletion strains, locus YGR040W, strain KSS1, stronger effect = lower value 0.938 | S. cerevisiae deletion strains, locus YGR052W, strain FMP48, stronger effect = lower value 1.03 | S. cerevisiae deletion strains, locus YGR092W, strain DBF2, stronger effect = lower value 0.967 | [2] 0.934 | S. cerevisiae deletion strains, locus YHR079C, strain IRE1, stronger effect = lower value 0.953 | S. cerevisiae deletion strains, locus YHR082C, strain KSP1, stronger effect = lower value 1.03 | S. cerevisiae deletion strains, locus YHR205W, strain SCH9, stronger effect = lower value 0.919 | S. cerevisiae deletion strains, locus YIL147C, strain SLN1, stronger effect = lower value 0.997 | S. cerevisiae deletion strains, locus YJL095W, strain BCK1, stronger effect = lower value 0.945 | S. cerevisiae deletion strains, locus YJL128C, strain PBS2, stronger effect = lower value 0.967 | S. cerevisiae deletion strains, locus YJL157C, strain FAR1, stronger effect = lower value 0.935 | S. cerevisiae deletion strains, locus YJR016C, strain ILV3, stronger effect = lower value 0.982 | S. cerevisiae deletion strains, locus YJR066W, strain TOR1 (second series), stronger effect = lower value 0.883 | S. cerevisiae deletion strains, locus YJR066W, strain TOR1, stronger effect = lower value 1.02 | S. cerevisiae deletion strains, locus YKL048C, strain ELM1, stronger effect = lower value 0.97 | S. cerevisiae deletion strains, locus YKL067W, strain YNK1, stronger effect = lower value 0.968 | S. cerevisiae deletion strains, locus YKL101W, strain HSL1, stronger effect = lower value 0.94 | S. cerevisiae deletion strains, locus YKL193C, strain SDS22, stronger effect = lower value 0.982 | S. cerevisiae deletion strains, locus YKL203C, strain TOR2, stronger effect = lower value 0.997 | S. cerevisiae deletion strains, locus YLR113W, strain HOG1, stronger effect = lower value 0.925 | S. cerevisiae deletion strains, locus YLR133W, strain CKI1, stronger effect = lower value 0.936 | S. cerevisiae deletion strains, locus YLR403W, strain SFP1, stronger effect = lower value 0.915 | S. cerevisiae deletion strains, locus YML070W, strain DAK1, stronger effect = lower value 0.926 | S. cerevisiae deletion strains, locus YMR001C, strain CDC5, stronger effect = lower value 0.987 | S. cerevisiae deletion strains, locus YMR205C, strain PFK2 (second series), stronger effect = lower value 0.944 | S. cerevisiae deletion strains, locus YMR277W, strain FCP1, stronger effect = lower value 0.989 | S. cerevisiae deletion strains, locus YNL006W, strain LST8, stronger effect = lower value 1.01 | S. cerevisiae deletion strains, locus YNL020C, strain ARK1, stronger effect = lower value 0.945 | S. cerevisiae deletion strains, locus YNL161W, strain CBK1, stronger effect = lower value 0.995 | S. cerevisiae deletion strains, locus YNL183C, strain NPR1, stronger effect = lower value 0.995 | S. cerevisiae deletion strains, locus YNL207W, strain RIO2, stronger effect = lower value 0.989 | S. cerevisiae deletion strains, locus YNL222W, strain SSU72, stronger effect = lower value 0.99 | S. cerevisiae deletion strains, locus YNL307C, strain MCK1 (second series), stronger effect = lower value 0.95 | S. cerevisiae deletion strains, locus YOL078W, strain AVO1, stronger effect = lower value 0.989 | S. cerevisiae deletion strains, locus YOL136C, strain PFK27, stronger effect = lower value 0.926 | S. cerevisiae deletion strains, locus YOR061W, strain CKA2, stronger effect = lower value 0.95 | S. cerevisiae deletion strains, locus YOR119C, strain RIO1, stronger effect = lower value 1 | S. cerevisiae deletion strains, locus YOR231W, strain MKK1, stronger effect = lower value 0.888 | S. cerevisiae deletion strains, locus YOR329C, strain SCD5, stronger effect = lower value 0.99 | S. cerevisiae deletion strains, locus YPL031C, strain PHO85, stronger effect = lower value 0.962 | S. cerevisiae deletion strains, locus YPL153C, strain RAD53, stronger effect = lower value 0.926 | S. cerevisiae deletion strains, locus YPL204W, strain HRR25, stronger effect = lower value 0.931 | S. cerevisiae deletion strains, locus YPL209C, strain IPL1, stronger effect = lower value 0.988 | S. cerevisiae deletion strains, locus YPL256C, strain CLN2, stronger effect = lower value 0.922 | S. cerevisiae deletion strains, locus YPR025C, strain CCL1, stronger effect = lower value 0.99 | S. cerevisiae deletion strains, locus YPR106W, strain ISR1, stronger effect = lower value 0.974 | S. cerevisiae deletion strains, locus YPR111W, strain DBF20, stronger effect = lower value 0.972 | S. cerevisiae deletion strains, strain NNK1, stronger effect = lower value 0.986 | S. cerevisiae deletion strains, strain TSCII, stronger effect = lower value 0.973
